# From PubChem BioAssay (EPA / NIEHS)
# Inconclusive results are not listed. The source made the active and inactive calls. The calls were made as follows: active = hit-call score of the fitted dose curve at least 0.9, where 1 is the maximum; inconclusive = response in the unintended direction; inactive = score below 0.9.
# How the values were obtained:
# AR (gene 367) = AR (gene 367) (UniProt P10275); experiment: ACEA_AR_antagonist_80hr: ACEA Biosciences xCELLigence Real-Time Cell Analysis on Androgen Receptor Antagonism for Proliferation (AID 2283787);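 also: 22Rv1 human prostate cancer cells with growth followed by electrical impedance; hits lower the impedance growth signal relative to DMSO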
# Sequence of AR (gene 367) (P10275 whole entry, looked up): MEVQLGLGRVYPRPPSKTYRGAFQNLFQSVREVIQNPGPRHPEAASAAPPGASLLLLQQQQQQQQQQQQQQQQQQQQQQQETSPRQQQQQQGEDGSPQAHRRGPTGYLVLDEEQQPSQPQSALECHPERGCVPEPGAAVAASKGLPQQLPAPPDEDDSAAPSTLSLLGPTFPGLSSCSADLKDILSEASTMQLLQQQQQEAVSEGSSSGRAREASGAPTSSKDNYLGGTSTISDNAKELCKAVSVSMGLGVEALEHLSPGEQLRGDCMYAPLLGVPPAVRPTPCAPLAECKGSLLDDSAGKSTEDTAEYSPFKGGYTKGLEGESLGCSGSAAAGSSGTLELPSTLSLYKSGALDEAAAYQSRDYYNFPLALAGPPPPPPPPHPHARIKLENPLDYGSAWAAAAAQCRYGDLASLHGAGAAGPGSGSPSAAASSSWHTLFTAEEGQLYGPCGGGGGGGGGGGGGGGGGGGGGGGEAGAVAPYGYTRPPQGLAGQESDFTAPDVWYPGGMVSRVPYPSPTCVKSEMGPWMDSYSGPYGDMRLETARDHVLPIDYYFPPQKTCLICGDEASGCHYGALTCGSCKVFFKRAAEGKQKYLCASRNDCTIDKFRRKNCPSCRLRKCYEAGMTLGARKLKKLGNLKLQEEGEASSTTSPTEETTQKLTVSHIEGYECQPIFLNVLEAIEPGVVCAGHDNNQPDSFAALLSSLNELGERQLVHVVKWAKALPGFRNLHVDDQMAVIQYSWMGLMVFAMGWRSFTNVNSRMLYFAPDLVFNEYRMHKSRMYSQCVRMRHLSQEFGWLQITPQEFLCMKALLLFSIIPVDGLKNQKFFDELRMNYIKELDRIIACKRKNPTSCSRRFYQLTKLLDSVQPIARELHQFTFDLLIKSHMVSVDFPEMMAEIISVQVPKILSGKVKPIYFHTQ
# Method in brief: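 Impedance readout (RT-CES), 80 h post-dose; loss-of-signal vs DMSO baseline. 22Rv1 cells in assay medium. Compounds: 8-pt 1:4 series, max 100 uM final, up to 0.5% DMSO; n = 2.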
# [1] = target: Estrogen receptor beta (Homo sapiens) (UniProt Q92731); experiment: ATG_hERb_XSP1: Attagene TRANS-FACTORIAL Multi-Species (XSP1) HepG2 Assay for human Estrogen Receptor (ESR2) (AID 2283788)
# Sequence of Estrogen receptor beta (Homo sapiens) (Q92731 whole entry, looked up, the tested form may be a part): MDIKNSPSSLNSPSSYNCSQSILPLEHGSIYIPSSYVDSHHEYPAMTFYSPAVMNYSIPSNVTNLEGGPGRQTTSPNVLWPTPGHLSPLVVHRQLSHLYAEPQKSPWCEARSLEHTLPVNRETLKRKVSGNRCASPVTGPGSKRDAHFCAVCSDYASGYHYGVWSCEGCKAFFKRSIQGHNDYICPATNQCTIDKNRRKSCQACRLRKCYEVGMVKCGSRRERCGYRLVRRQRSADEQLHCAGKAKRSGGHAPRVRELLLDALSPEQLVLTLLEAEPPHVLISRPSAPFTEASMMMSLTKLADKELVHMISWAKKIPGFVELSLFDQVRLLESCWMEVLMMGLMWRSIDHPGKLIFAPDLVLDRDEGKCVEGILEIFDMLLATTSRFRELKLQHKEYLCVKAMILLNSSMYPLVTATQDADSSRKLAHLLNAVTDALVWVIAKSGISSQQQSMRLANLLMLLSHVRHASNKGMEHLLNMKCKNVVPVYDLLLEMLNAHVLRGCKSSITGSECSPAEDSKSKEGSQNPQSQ
# Method in brief: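 Read-out: reporter mRNA induction by RT-PCR, HpaI digestion and capillary electrophoresis fluorescence, fitted in positive direction relative to DMSO baseline. Human liver HepG2 cells expressing ERβ-Gal4 fusion, dosed 24 h, medium containing 3 nM 6-alpha-fluorotestosterone.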
# [2] = target: GAL4 Transcription Factor (Internal Marker), GAL4 (gene 855828) (UniProt P04386); experiment: ATG_GAL4_XSP1: Attagene TRANS-FACTORIAL Multi-Species (XSP1) HepG2 Assay for GAL4 Transcription Factor (Internal Marker) (AID 2283789)
# Sequence of GAL4 Transcription Factor (Internal Marker), GAL4 (gene 855828) (P04386 whole entry, looked up, the tested form may be a part): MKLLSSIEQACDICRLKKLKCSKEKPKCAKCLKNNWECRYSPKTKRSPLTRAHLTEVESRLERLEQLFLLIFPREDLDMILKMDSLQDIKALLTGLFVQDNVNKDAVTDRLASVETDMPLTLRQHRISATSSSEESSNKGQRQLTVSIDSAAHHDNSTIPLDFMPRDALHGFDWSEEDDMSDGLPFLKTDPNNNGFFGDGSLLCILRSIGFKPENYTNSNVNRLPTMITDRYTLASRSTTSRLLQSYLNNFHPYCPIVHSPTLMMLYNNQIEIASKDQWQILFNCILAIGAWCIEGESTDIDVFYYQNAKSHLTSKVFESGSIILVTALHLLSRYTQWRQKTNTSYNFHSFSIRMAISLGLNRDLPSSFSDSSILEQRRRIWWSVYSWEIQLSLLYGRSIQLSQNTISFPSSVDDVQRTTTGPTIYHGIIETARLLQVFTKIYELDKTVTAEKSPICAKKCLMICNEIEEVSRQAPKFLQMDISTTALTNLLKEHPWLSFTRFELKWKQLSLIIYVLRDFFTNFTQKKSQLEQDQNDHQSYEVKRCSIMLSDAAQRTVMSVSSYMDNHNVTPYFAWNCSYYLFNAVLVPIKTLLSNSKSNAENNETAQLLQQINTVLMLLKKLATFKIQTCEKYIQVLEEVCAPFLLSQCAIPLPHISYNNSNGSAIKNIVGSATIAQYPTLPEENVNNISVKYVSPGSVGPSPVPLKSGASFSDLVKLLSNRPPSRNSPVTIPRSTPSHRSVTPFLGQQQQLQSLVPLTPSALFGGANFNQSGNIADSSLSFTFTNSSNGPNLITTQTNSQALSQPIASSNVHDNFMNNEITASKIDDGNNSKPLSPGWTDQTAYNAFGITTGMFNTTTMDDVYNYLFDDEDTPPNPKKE
# Method in brief: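 HepG2 cells transiently transfected with multiplexed GAL4-UAS reporter units were exposed for 24 h with 3 nM 6-alpha-fluorotestosterone present. Reporter mRNA was quantified by RT-PCR, FAM labelling, HpaI digestion and capillary electrophoresis; background-control readout, gain-of-signal versus DMSO.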
# [3] = ATG_M_06_XSP1: Attagene TRANS-FACTORIAL Multi-Species (XSP1) HepG2 Assay for M06 Transcription Factor (Internal Marker) (AID 2283790)
# Method in brief: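 Transfected HepG2 multi-reporter system treated 24 h in the presence of 3 nM 6-alpha-fluorotestosterone. The M06 internal marker transcript was quantified by RT-PCR with capillary electrophoresis as a background control, and gain of signal was scored versus DMSO.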
# [4] = ATG_M_61_XSP1: Attagene TRANS-FACTORIAL Multi-Species (XSP1) HepG2 Assay for M61 Transcription Factor (Internal Marker) (AID 2283797)
# Method in brief: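 HepG2 cells transiently transfected with multiplexed GAL4-driven reporter units, dosed 24 h with 3 nM 6-alpha-fluorotestosterone present. Reporter mRNA quantified by RT-PCR, 6-FAM labelling, HpaI digestion and capillary electrophoresis; internal-marker background control, gain of signal versus DMSO.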
# [5] = target: Peroxisome proliferator-activated receptor gamma (Homo sapiens) (UniProt P37231); experiment: ATG_hPPARg_XSP1: Attagene TRANS-FACTORIAL Multi-Species (XSP1) HepG2 Assay for human Peroxisome Proliferator-activated Receptor gamma (PPARg) (AID 2283800)
# Sequence of Peroxisome proliferator-activated receptor gamma (Homo sapiens) (P37231 whole entry, looked up): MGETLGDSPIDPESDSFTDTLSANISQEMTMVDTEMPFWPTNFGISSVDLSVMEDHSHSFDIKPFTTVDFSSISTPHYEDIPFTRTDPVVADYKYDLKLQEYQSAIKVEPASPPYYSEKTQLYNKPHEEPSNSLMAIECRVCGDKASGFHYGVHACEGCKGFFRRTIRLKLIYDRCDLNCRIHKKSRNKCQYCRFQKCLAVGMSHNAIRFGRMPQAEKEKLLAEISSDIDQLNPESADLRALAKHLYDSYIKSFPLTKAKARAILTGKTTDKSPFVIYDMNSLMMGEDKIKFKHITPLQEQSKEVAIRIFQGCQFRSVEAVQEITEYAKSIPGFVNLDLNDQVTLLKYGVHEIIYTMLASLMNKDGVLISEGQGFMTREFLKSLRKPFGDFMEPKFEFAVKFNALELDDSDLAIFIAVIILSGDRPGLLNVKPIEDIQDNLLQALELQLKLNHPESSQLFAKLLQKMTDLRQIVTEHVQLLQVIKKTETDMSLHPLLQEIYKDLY
# Method: (§1) ATG_XSP1_multi-species_TRANS is a cell-based, multiplexed assay created by modifying the existing Attagene TRANS-FACTORIAL system to include a panel of nuclear receptors from some or all the following species: human (Homo sapiens), mouse (Mus musculus), frog (Xenopus laevis), zebrafish (Danio rerio), chicken (Gallus gallus), and turtle (Chrysemys picta). The ECOTOX-FACTORIAL format uses HepG2, a human liver cell line, with measurements taken at 24 hours after chemical dosing in a 24-well plate. Xsp1 included 3 nM 6-alpha-fluorotestosterone to partially stimulate the androgen receptor.ATG_hPPARg_XSP1 is one of 29 assay components measured or calculated from the ATG_XSP1_multi-species_TRANS assay. It is designed to make measurements of mRNA induction, a form of inducible reporter, as detected with fluorescence intensity signals by Reverse transcription polymerase chain reaction (RT-PCR) and Capillary electrophoresis technology.The assay endpoint ATG_hPPARg_XSP1 was analyzed in the positive analysis fitting direction relative to DMSO as the negative control and baseline of activity. […] Furthermore, this assay endpoint can be referred to as a primary readout, because this assay has produced multiple assay endpoints where this one serves a reporter gene function. […]
# (§2) Human liver HepG2 cells are transiently transfected with multiple reporter transcription units (MRTUs) in 6-well plates using FuGene 6 reagent (Roche; 3 ml FuGene/1 mg DNA). […] A major difference between the CIS and TRANS system is that in CIS activities of endogenous TFs are measured, whereas the TRANS assay evaluates changes in activities of exogenous, chimeric NR-Gal4 proteins. […] The fragments were purified using Qiaquick PCR columns (Qiagen), analyzed on an ABI 3130xL genetic analyzer (Applied Biosystems) with peak positions identified by using a set of X-rhodamine (ROX)-labeled MapMarker1000 molecular weight standards (BioVentures). […]
# [6] = test system: turtle Androgen Receptor (AR), gene 101947425; experiment: ATG_trAR_XSP1: Attagene TRANS-FACTORIAL Multi-Species (XSP1) HepG2 Assay for turtle Androgen Receptor (AR) (AID 2283786)
# Method in brief: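 HepG2 cells transiently transfected with a turtle AR–GAL4 chimera and GAL4-UAS reporter, co-treated with 3 nM 6-alpha-fluorotestosterone for partial stimulation. Reporter mRNA is quantified at 24 h by RT-PCR and capillary electrophoresis, gain-of-signal versus DMSO.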
# [7] = ATG_M_19_XSP1: Attagene TRANS-FACTORIAL Multi-Species (XSP1) HepG2 Assay for M19 Transcription Factor (Internal Marker) (AID 2283798)
# Method in brief: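 HepG2 cells transiently transfected with multiplexed GAL4-UAS reporter units, dosed 24 h with 3 nM 6-alpha-fluorotestosterone present for partial AR stimulation. Reporter mRNA measured by RT-PCR with capillary electrophoresis; gain-of-signal fitted relative to DMSO.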
# [8] = ATG_M_32_XSP1: Attagene TRANS-FACTORIAL Multi-Species (XSP1) HepG2 Assay for M32 Transcription Factor (Internal Marker) (AID 2283799)
# Method: as §1, with “receptor.ATG_M_32_XSP1” for “receptor.ATG_hPPARg_XSP1”, “technology.This” for “technology.The”, “endpoint, ATG_M_32_XSP1,” for “endpoint ATG_hPPARg_XSP1”, “secondary” for “primary”, “background control” for “reporter gene”
# as §2
# [9] = test system: zebrafish Peroxisome Proliferator-activated Receptor gamma (PPARg), gene 557037; experiment: ATG_zfPPARg_XSP1: Attagene TRANS-FACTORIAL Multi-Species (XSP1) HepG2 Assay for zebrafish Peroxisome Proliferator-activated Receptor gamma (PPARg) (AID 2283801)
# Method: ATG_XSP1_multi-species_TRANS is a cell-based, multiplexed assay created by modifying the existing Attagene TRANS-FACTORIAL system to include a panel of nuclear receptors from some or all the following species: human (Homo sapiens), mouse (Mus musculus), frog (Xenopus laevis), zebrafish (Danio rerio), chicken (Gallus gallus), and turtle (Chrysemys picta). The ECOTOX-FACTORIAL format uses HepG2, a human liver cell line, with measurements taken at 24 hours after chemical dosing in a 24-well plate. Xsp1 included 3 nM 6-alpha-fluorotestosterone to partially stimulate the androgen receptor.ATG_zfPPARg_XSP1 is one of 29 assay components measured or calculated from the ATG_XSP1_multi-species_TRANS assay. It is designed to make measurements of mRNA induction, a form of inducible reporter, as detected with fluorescence intensity signals by Reverse transcription polymerase chain reaction (RT-PCR) and Capillary electrophoresis technology.The assay endpoint ATG_zfPPARg_XSP1 was analyzed in the positive analysis fitting direction relative to DMSO as the negative control and baseline of activity. Using a type of inducible reporter, measures of mRNA for gain-of-signal activity can be used to understand the reporter gene at the transcription factor-level as they relate to the gene PPARg. Furthermore, this assay endpoint can be referred to as a primary readout, because this assay has produced multiple assay endpoints where this one serves a reporter gene function. To generalize the intended target to other relatable targets, this assay endpoint is annotated to the nuclear receptor intended target family, where the subfamily is non-steroidal.
# Human liver HepG2 cells are transiently transfected with multiple reporter transcription units (MRTUs) in 6-well plates using FuGene 6 reagent (Roche; 3 ml FuGene/1 mg DNA). The MRTU constructs are regulated by a cis-regulating element (promoter). […] A major difference between the CIS and TRANS system is that in CIS activities of endogenous TFs are measured, whereas the TRANS assay evaluates changes in activities of exogenous, chimeric NR-Gal4 proteins. […] At the end of 24 hour incubation, total RNA was isolated using TriZol reagent (Invitrogen). The isolated RNA is then reverse-transcribed using oligo(dT) primer and Mo-MLV reverse transcriptase (Invitrogen) with DNAse I (Ambion) treatment for 30 min. […] The fragments were purified using Qiaquick PCR columns (Qiagen), analyzed on an ABI 3130xL genetic analyzer (Applied Biosystems) with peak positions identified by using a set of X-rhodamine (ROX)-labeled MapMarker1000 molecular weight standards (BioVentures). […]
smiles,measurement,setting,value
CC12CC1(C)C(=O)N(c1cc(Cl)cc(Cl)c1)C2=O (centres undefined),AC50,AR (gene 367),78.4 µM (active)
same,outcome,[1],inactive
same,outcome,[2],inactive
same,outcome,[3],inactive
same,outcome,[4],inactive
same,outcome,[5],inactive
ClC1(Cl)C2(Cl)C3(Cl)C4(Cl)C(Cl)(Cl)C5(Cl)C3(Cl)C1(Cl)C5(Cl)C24Cl (centres undefined),outcome,AR (gene 367),inactive
CCC(=O)C(CC(C)N(C)C)(c1ccccc1)c1ccccc1 (centres undefined),AC50,AR (gene 367),28.2 µM (active)
CC(C)c1cccc(C(C)C)c1O,outcome,AR (gene 367),inactive
C[C@]12CCC(=O)C[C@@H]1CC[C@@H]1[C@@H]2CC[C@]2(C)[C@@H](O)CC[C@@H]12,AC50,[6],0.168 µM (active)
same,outcome,[1],inactive
same,outcome,[7],inactive
same,outcome,[8],inactive
CC1(C)CCC(Cc2ccc(Cl)cc2)C1(O)Cn1cncn1 (centres undefined),outcome,[3],inactive
same,outcome,[4],inactive
same,outcome,[8],inactive
same,outcome,[5],inactive
same,outcome,[9],inactive
c1cc[c]([Hg][c]2ccccc2)cc1,AC50,AR (gene 367),21.9 µM (active)
Cc1ccccc1C(=O)Nc1cccc(OC(C)C)c1,outcome,AR (gene 367),inactive
CC(C)(C)c1cc(O)ccc1O,outcome,[3],inactive
same,outcome,[4],inactive
same,outcome,[9],inactive
Cc1ccc2ccccc2c1C,AC50,AR (gene 367),16.6 µM (active)
CCC1(c2ccc(N)cc2)CCC(=O)NC1=O (centres undefined),outcome,AR (gene 367),inactive
CCN1CCC2(CC1)COc1cc3c(cc12)N(C(=O)c1ccc(-c2ccc(-c4nnc(C)o4)cc2C)cc1)CC3,AC50,AR (gene 367),8.66 µM (active)
CC(C)(c1ccc(OCC2CO2)cc1)c1ccc(OCC2CO2)cc1 (centres undefined),outcome,AR (gene 367),inactive
COP(=O)(OC)O/C(=C\Cl)c1cc(Cl)c(Cl)cc1Cl,outcome,AR (gene 367),inactive
same,outcome,[3],inactive
same,outcome,[4],inactive
same,AC50,[5],14 µM (active)
same,outcome,[9],inactive
C[C@H]1CCCC(=O)CCC/C=C/c2cc(O)cc(O)c2C(=O)O1,AC50,AR (gene 367),13.9 µM (active)
O=c1[nH]c(=O)[nH]c(=O)[nH]1,outcome,AR (gene 367),inactive
COP(=S)(OC)Oc1ccc(Sc2ccc(OP(=S)(OC)OC)cc2)cc1,outcome,AR (gene 367),inactive
Clc1ccc(COC(Cn2ccnc2)c2ccc(Cl)cc2Cl)cc1 (centres undefined),AC50,AR (gene 367),8.61 µM (active)
CCOP(=S)(OCC)Oc1nc(Cl)c(Cl)cc1Cl,AC50,AR (gene 367),74.9 µM (active)
COP(=O)(OC)OC,outcome,AR (gene 367),inactive
CC(=O)[O][Hg][c]1ccccc1,AC50,AR (gene 367),1.21 µM (active)
O=C1C2(Cl)C3(Cl)C4(Cl)C(Cl)(Cl)C5(Cl)C3(Cl)C1(Cl)C5(Cl)C24Cl (centres undefined),AC50,AR (gene 367),7.92 µM (active)
same,outcome,[3],inactive
same,outcome,[4],inactive
O=[N+]([O-])c1ccc(O)c([N+](=O)[O-])c1,AC50,AR (gene 367),50 µM (active)
CC(C)(C)CC(C)(C)c1ccc(O)cc1,AC50,[1],2.74 µM (active)
same,outcome,[3],inactive
same,outcome,[4],inactive
same,outcome,[7],inactive
same,outcome,[8],inactive
same,outcome,[9],inactive
